# About 79,000 compounds went through this panel and 15% of them were active in at least one assay; those are over-represented in the sample as a whole. Values without a mark were called inactive. Calls of active or inactive are those of the source. Cut-off read from the data, not from the text of the source: active = growth inhibition above about 70%; inactive = the rest.
# Assays:
# [1] = NCI Yeast Anticancer Drug Screen. Data for the rad52 strain (AID 147);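 note: 0% = growth of vehicle-treated control cultures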; conditions: S. cerevisiae rad52 mutant growth inhibition, active compounds read high
# In short: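 Screen used a yeast mutant impaired in DNA repair. After compound exposure, growth was measured. Values reflect inhibition compared with vehicle-treated cells.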
# [2] = NCI Yeast Anticancer Drug Screen. Data for the wt1 strain (AID 149);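 note: 0% = growth of vehicle-treated wt1 cultures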; conditions: S. cerevisiae wt1 strain (SPY 50644) growth inhibition, active compounds read high
# In short: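 Vehicle-normalised growth inhibition; strain wt1; compound exposure.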
# [3] = NCI Yeast Anticancer Drug Screen. Data for the rad50 strain (AID 155);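 note: 0% = growth of vehicle-only cultures of the same strain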; conditions: S. cerevisiae rad50 strain growth inhibition, active compounds read high
# In short: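 A DNA repair-deficient yeast mutant serves as the test organism; compound-induced growth inhibition is calculated against vehicle-treated cells.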
# [4] = NCI Yeast Anticancer Drug Screen. Data for the mec2-1 strain (AID 157); conditions: S. cerevisiae mec2-1 strain, active compounds read high
# In short: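 Readout is yeast growth inhibition, normalised to vehicle-treated controls, in the mec2-1 strain exposed to compound.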
# [5] = NCI Yeast Anticancer Drug Screen. Data for the rad14 strain (AID 159);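 note: 0% = growth of vehicle-treated control cultures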; conditions: S. cerevisiae rad14 strain growth inhibition, active compounds read high
# In short: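 Vehicle-treated cultures served as the baseline for growth inhibition of a DNA repair-mutant yeast strain exposed to each compound.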
# [6] = NCI Yeast Anticancer Drug Screen. Data for the sgs1 mgt1 strain (AID 161);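 note: 0% = growth of cultures given vehicle only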; conditions: S. cerevisiae sgs1 mgt1 strain, active compounds read high
# In short: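 Percent growth inhibition was derived by comparing compound-exposed mutant yeast with vehicle-exposed cultures. The strain carries alterations in DNA damage repair.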
# [7] = NCI Yeast Anticancer Drug Screen. Data for the CLN2oe strain (AID 163);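 note: 0% = growth of vehicle-only control cultures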; conditions: S. cerevisiae CLN2oe strain, active compounds read high
# In short: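 Values reflect how much compound exposure reduced yeast growth, referenced to vehicle-exposed cells. Assay organism is a strain with a defined genetic change affecting cell-cycle control.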
# [8] = NCI Yeast Anticancer Drug Screen. Data for the cln2 rad14 strain (AID 165);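 note: 0% = growth equal to vehicle treated cultures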; conditions: S. cerevisiae cln2 rad14 strain, active compounds read high
# In short: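 Relative to vehicle controls, growth inhibition of compound-treated cln2 rad14 yeast was recorded.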
# [9] = NCI Yeast Anticancer Drug Screen. Data for the bub3 strain (AID 167); conditions: S. cerevisiae bub3 mutant strain, active compounds read high
# In short: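 Inhibition values come from growth of compound-treated mutant yeast normalised to vehicle-treated controls.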
# [10] = NCI Yeast Anticancer Drug Screen. Data for the wt2 strain (AID 169);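 note: 0% = growth of vehicle-treated yeast cultures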; conditions: S. cerevisiae wt2 strain growth inhibition, active compounds read high
# In short: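 Values express reduction in yeast growth under compound treatment, referenced to vehicle-treated cells.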
# [11] = NCI Yeast Anticancer Drug Screen. Data for the mlh1 strain (AID 171);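 note: 0% = growth of vehicle-treated control cultures of the same strain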; conditions: S. cerevisiae mlh1 strain growth inhibition, active compounds read high
# In short: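 Steps: expose the defined-mutant yeast strain to compound; expose a parallel culture to vehicle; measure growth; express compound effect as inhibition relative to the vehicle culture.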
# [12] = NCI Yeast Anticancer Drug Screen. Data for the mlh1 rad18 strain (AID 175); conditions: S. cerevisiae mlh1 rad18 strain growth inhibition, active compounds read high
# In short: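 Test agents were incubated with a yeast strain of defined genotype (DNA damage repair defect). Inhibition of growth was derived by comparison with vehicle-exposed cultures.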
# [13] = NCI Yeast Anticancer Drug Screen. Data for the rad18 strain (AID 177); conditions: S. cerevisiae rad18 mutant growth inhibition, active compounds read high
# In short: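 A genetically defined yeast mutant impaired in DNA damage repair was treated with test compounds, then its growth was measured against cultures receiving vehicle alone.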
# [14] = at 5.0 µM (retest, dose inferred, filed as 0.5)
# [15] = at 50.0 µM (retest, dose inferred, filed as 5.0)
smiles,measurement,setting,value
O=S1(=O)c2ccccc2N=C(c2ccccc2Cl)CC1c1ccc(F)cc1 (stereo not drawn),growth inhibition,[1]; at 1.2 µM,21%
same,growth inhibition,[1]; at 3.7 µM,24%
same,growth inhibition,[1]; at 11.0 µM,28%
same,growth inhibition,[1]; at 33.0 µM,35%
same,growth inhibition,[1]; at 100.0 µM,34%
same,growth inhibition,[2]; at 1.2 µM,0%
same,growth inhibition,[2]; at 3.7 µM,-4%
same,growth inhibition,[2]; at 11.0 µM,25%
same,growth inhibition,[2]; at 33.0 µM,36%
same,growth inhibition,[2]; at 100.0 µM,8%
same,growth inhibition,[3]; at 1.2 µM,-39%
same,growth inhibition,[3]; at 3.7 µM,-34%
same,growth inhibition,[3]; [14],-7%
same,growth inhibition,[3]; at 11.0 µM,-18%
same,growth inhibition,[3]; at 33.0 µM,17%
same,growth inhibition,[3]; [15],29%
same,growth inhibition,[3]; at 50.0 µM,18.3%
same,growth inhibition,[3]; at 100.0 µM,13%
same,growth inhibition,[4]; at 1.2 µM,-52%
same,growth inhibition,[4]; at 3.7 µM,-27%
same,growth inhibition,[4]; [14],-22%
same,growth inhibition,[4]; at 11.0 µM,-29%
same,growth inhibition,[4]; at 33.0 µM,0%
same,growth inhibition,[4]; [15],-10%
same,growth inhibition,[4]; at 50.0 µM,-10.2%
same,growth inhibition,[4]; at 100.0 µM,-27%
same,growth inhibition,[5]; at 1.2 µM,-32%
same,growth inhibition,[5]; at 3.7 µM,-47%
same,growth inhibition,[5]; at 11.0 µM,-25%
same,growth inhibition,[5]; at 33.0 µM,-3%
same,growth inhibition,[5]; at 100.0 µM,-6%
same,growth inhibition,[6]; [14],-5%
same,growth inhibition,[6]; [15],-8%
same,growth inhibition,[6]; at 50.0 µM,61%
same,growth inhibition,[7]; at 1.2 µM,-9%
same,growth inhibition,[7]; at 3.7 µM,-8%
same,growth inhibition,[7]; at 11.0 µM,-10%
same,growth inhibition,[7]; at 33.0 µM,-1%
same,growth inhibition,[7]; at 100.0 µM,-13%
same,growth inhibition,[8]; [14],17%
same,growth inhibition,[8]; [15],16%
same,growth inhibition,[8]; at 50.0 µM,31.5%
same,growth inhibition,[9]; at 1.2 µM,-4%
same,growth inhibition,[9]; at 3.7 µM,-16%
same,growth inhibition,[9]; [14],-20%
same,growth inhibition,[9]; at 11.0 µM,-5%
same,growth inhibition,[9]; at 33.0 µM,-2%
same,growth inhibition,[9]; [15],56%
same,growth inhibition,[9]; at 50.0 µM,3.25%
same,growth inhibition,[9]; at 100.0 µM,13%
same,growth inhibition,[10]; at 1.2 µM,-6%
same,growth inhibition,[10]; at 3.7 µM,-8%
same,growth inhibition,[10]; at 11.0 µM,-20%
same,growth inhibition,[10]; at 33.0 µM,7%
same,growth inhibition,[10]; at 100.0 µM,25%
same,growth inhibition,[11]; at 1.2 µM,-17%
same,growth inhibition,[11]; at 3.7 µM,-10%
same,growth inhibition,[11]; at 11.0 µM,-8%
same,growth inhibition,[11]; at 33.0 µM,13%
same,growth inhibition,[11]; at 100.0 µM,7%
same,growth inhibition,[12]; [14],-26%
same,growth inhibition,[12]; [15],81% (active)
same,growth inhibition,[12]; at 50.0 µM,72.5% (active)
same,growth inhibition,[13]; at 1.2 µM,-3%
same,growth inhibition,[13]; at 3.7 µM,2%
same,growth inhibition,[13]; at 11.0 µM,18%
same,growth inhibition,[13]; at 33.0 µM,36%
same,growth inhibition,[13]; at 100.0 µM,22%
